In ChEMBL document CHEMBL3433997, “St. Jude Leishmania screening dataset” (2016):

Tests used:
Type in all cases: functional
[1] = molecular target: Solute carrier family 2, facilitated glucose transporter member 1 (Homo sapiens) (UniProt P11166); test: ST_JUDE_LEISH: Cytotoxicity at 2uM final concentration against transgenic Leishmania Mexicana promastigotes LmGLUT1 that are glucose transport deficient and complemented with the human glucose transporter GLUT1. Activity is measured by DNA content using SYBR green in vitro
Solute carrier family 2, facilitated glucose transporter member 1 (Homo sapiens), sequence (P11166 whole entry): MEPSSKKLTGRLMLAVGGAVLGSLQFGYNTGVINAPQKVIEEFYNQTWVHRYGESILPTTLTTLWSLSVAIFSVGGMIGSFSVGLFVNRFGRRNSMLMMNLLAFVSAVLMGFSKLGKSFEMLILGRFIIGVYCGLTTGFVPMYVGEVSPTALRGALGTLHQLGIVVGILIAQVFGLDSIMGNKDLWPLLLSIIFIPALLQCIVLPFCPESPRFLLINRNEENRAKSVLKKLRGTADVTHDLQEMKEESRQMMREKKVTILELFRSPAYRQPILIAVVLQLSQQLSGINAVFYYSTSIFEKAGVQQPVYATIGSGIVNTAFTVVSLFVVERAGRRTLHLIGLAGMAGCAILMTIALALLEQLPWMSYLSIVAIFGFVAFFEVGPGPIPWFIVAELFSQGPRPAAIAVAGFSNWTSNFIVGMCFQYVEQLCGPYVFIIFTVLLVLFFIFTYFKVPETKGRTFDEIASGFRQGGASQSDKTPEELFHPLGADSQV

[2] = molecular target: Hexose transporter 1 (Plasmodium falciparum) (UniProt O97467); test: ST_JUDE_LEISH: Cytotoxicity at 2uM final concentration against transgenic Leishmania Mexicana promastigotes LmPfHT that are glucose transport deficient and complemented with the Plasmodium falciparum hexose transporter. Activity is measured by DNA content using SYBR green in vitro
[3] = molecular target: Glucose transporter (Leishmania mexicana) (UniProt O61059); test: ST_JUDE_LEISH: Cytotoxicity at 2uM final concentration against transgenic Leishmania Mexicana promastigotes LmGT2 that are glucose transport deficient and complemented with the L. Mexicana glucose transporter 2. Activity is measured by DNA content using SYBR green in vitro

SMILES | inhibition [1] [%] | inhibition [2] [%] | inhibition [3] [%]
CCN(CC)CCN(CCN(CC)CC)c1ccc(-c2nc3cc(Cl)c(Cl)cc3[nH]2)cc1 | 15.8 | 16.3 | 7.03
Nc1nc(F)nc2nc[nH]c12 | 29.6 | 29.2 | 22
COc1cccc(CCc2c(CCNCCCCCCNCCc3ccccc3)ccc(OC)c2OC)c1 | 93 | 102 | 106
NCC1(c2nc(-c3ccc(Cl)c(O)c3)c(-c3ccncc3)[nH]2)CCCCC1 | 3.72 | 2.75 | 0.55
COc1cc(NC(=O)Nc2ccc([N+](=O)[O-])cc2OC)c(OC)cc1Cl | 16.6 | 9.29 | 5
CC(=O)c1cccc2cc(C(=O)NC3CCC(CCN4CCc5ccc(C#N)cc5C4)CC3)[nH]c12 (centres undefined) | 2.35 | 2 | -0.27
COc1ccc2c(c1)CC(C)(C)NC2CCCCCCCCC1NC(C)(C)Cc2cc(OC)ccc21 (centres undefined) | 2.26 | 2.26 | 0.77
Cn1ncc2c3c(CCN4CCC(NCc5ccc6c(c5)NC(=O)CO6)CC4)c(Cl)cnc3ccc21 | 1.41 | 2.09 | -0.28
CC(=O)Nc1ccc(NC(=O)c2cc(-c3cc(Cl)ccc3O)n[nH]2)cc1 | -0.41 | -0.51 | 2.29
Cn1nc(-c2cccc(CN[C@@H]3CCc4ccc(O)cc43)c2)c2cnc(NCCCN3CCCC3)nc21 | 11.2 | 4.83 | 4.3
CCOc1ccc(Nc2cc(C)nc(Nc3ccc(OCC)cc3)n2)cc1 | 0.78 | 2.01 | 1.02
COc1cccc(-c2cnc(N)c(-c3nc4ccc(F)cc4[nH]3)c2)c1 | 5.87 | 7.53 | 4.49
CC(C)C1C(O)=C(c2ccc3ccccc3c2)C(=O)N1Cc1ccsc1 (centres undefined) | 4.27 | 5.59 | 2.54
CCCCOc1ccc(/C=C/c2ccc(-c3c(C)[nH]c(C)c(Cl)c3=O)s2)cc1 | -1.17 | 2.35 | -1.25
Cn1nc(-c2cccc(CNC3CCc4ccccc43)c2)c2cnc(NC3CCCC3)nc21 (centres undefined) | 2.84 | 5.46 | 3.3
Clc1ccccc1OCc1ccccn1 | 3.19 | 2.07 | 2.66
CC(C)n1c(C(C)(C)C)cc2c3c(N)nc(N)nc3ccc21 | 52.7 | 62.4 | 44.4

SMILES | inhibition [1] [%] | inhibition [2] [%] | inhibition [3] [%]
CCN1CCC(N(Cc2ccc(-c3ccc(C(F)(F)F)cc3)cc2)C(=O)Cn2c(SCc3cccc(F)c3F)cc(=O)c3ccccc32)C1 (centres undefined) | 0.27 | -0.31 | -0.18
O=C(Nc1ccc(-c2ccc(CN3CCNCC3)cc2)cc1)c1cccc(Cl)c1 | 107 | 104 | 104
CCn1ncc(Cl)c1CN(C)S(=O)(=O)c1ccc2ccccc2c1 | 5.72 | 6.41 | 6.31
Clc1ccc(OCc2ccccc2)c(-c2nc(-c3nc4ncc(Br)cc4[nH]3)cs2)c1 | 4.08 | 4.1 | 1.99
CC(CN1CCN(C)CC1)C(=O)Nc1ccc(-c2ccc(-c3nc4ccccc4[nH]3)cc2)cc1 (centres undefined) | 0.19 | 3.04 | 1.16
CC[C@H](C)CNC(=O)c1cncc(-c2cccc(CN(C)C3CCN(C)CC3)c2)c1 | 2.22 | 2.75 | 3.37
COc1ccccc1C1CCN(C2CCC(NC(=O)c3cc4cc(C(C)C)ccc4[nH]3)CC2)CC1 (centres undefined) | -0.19 | 0.03 | 9.55
COc1cc(NC(=O)N2CCOC(CCN3CCC(c4ccccc4)CC3)(c3ccc(Cl)c(Cl)c3)C2)cc(OC)c1OC (centres undefined) | 3.7 | 2.95 | 1.05
CC[C@H](C)CNC(=O)c1cncc(-c2ccc(CNC3CCCC3)cc2)c1 | 2.12 | 1.43 | 1.7
COc1ccc2nccc([C@@H](O)CN3CCC(NC(=O)C(c4cc5ccccc5s4)N4CCN(c5ccccc5OC)CC4)CC3)c2c1 (some centres undefined) | 1.84 | 1.89 | 0.56
Cn1nc(C(F)(F)F)c(-c2ccc(F)cc2)c1NC(=O)Nc1ccc(F)cc1 | 3.38 | 4.67 | 4.05
COc1ccc(-c2nonc2NC(=O)c2cccc(Cl)c2)cc1OC | 4.3 | 1.03 | 1.34
COc1cc2s/c(=N\C(=O)c3cccc([N+](=O)[O-])c3)n(C)c2cc1OC | 9.71 | 10.7 | 6.9
Cc1cc(N2CCCC2)nc(Nc2ccc(NC(=O)CC(C)C)cc2)n1 | 1 | 3.11 | 2.23
Oc1ccc(C2CNCCc3c2cc(O)c(OCc2ccccc2)c3Cl)cc1 (centres undefined) | -0.07 | -1.5 | 2.54
CC(C)CNCc1cccc(-c2ccc(CN(C(=O)NCCc3ccccc3)C3CCN(Cc4ccccc4)CC3)cc2)c1 | 75.8 | 79.1 | 56.8
